Results on 27 compounds are retold here after PubChem BioAssay AID588726 (The Scripps Research Institute Molecular Screening Center, 2011).

SMILES strings stand for the structures. About 8,200 (2.3%) of roughly 360,000 compounds were called active. The sample holds actives, similar compounds and a random draw of the others, so the mix is not that of the screen. A number with no mark means an inactive call. Cut-off read from the data, not from the text of the source: active = inhibition above about 27%; inactive = the rest.

Sequence of Fructose-bisphosphate aldolase (Mycobacterium tuberculosis (strain ATCC 25618 / H37Rv)) (P9WQA3 whole entry, looked up): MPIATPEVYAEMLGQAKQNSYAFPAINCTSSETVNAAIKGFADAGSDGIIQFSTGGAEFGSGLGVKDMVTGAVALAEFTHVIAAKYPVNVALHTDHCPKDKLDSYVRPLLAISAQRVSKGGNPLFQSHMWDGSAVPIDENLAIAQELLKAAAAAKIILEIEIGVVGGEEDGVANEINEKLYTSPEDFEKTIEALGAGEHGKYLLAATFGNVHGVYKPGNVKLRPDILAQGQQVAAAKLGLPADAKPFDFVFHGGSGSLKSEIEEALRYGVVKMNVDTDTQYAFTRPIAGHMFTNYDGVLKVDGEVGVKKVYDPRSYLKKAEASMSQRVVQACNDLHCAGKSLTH

This assay addresses Fructose-bisphosphate aldolase (Mycobacterium tuberculosis (strain ATCC 25618 / H37Rv)) (UniProt P9WQA3). Nature of the assay: Mtb FBA enzyme inhibitors, primary screen, biochemical, fluorescence, strain H37Rv (AID 588726).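 Note: 0% = vehicle and 100% = reference inhibitor.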 The settings on record: purified M. tuberculosis FBA, fluorescence read-out, at 1 µM, stronger effect = higher value.
A word on the inhibition: it is the drop in the measured response relative to a control, in per cent. For `CCC(C)(C)NC(=O)C(c1cccc(OC)c1OC)N(CC(C)C)C(=O)CCC(=O)Nc1cc(C)on1` (configuration not stated), the inhibition was -1.74%.

As to `CC(C)Cn1c(N)c(C(=O)COC(=O)C2CCCN2C(=O)c2cccs2)c(=O)n(C)c1=O` (configuration not stated), the inhibition is 2.37%. `COc1c(O)cccc1-c1nnn(CCC(=O)OCC(=O)c2ccccc2)n1`: the inhibition is 0.78%. The value for `C=CCn1c(=O)n(C)c2c(=O)n(C)c(=O)n(C)c21` was 1.89%; that for `COc1cccc(NC(=O)CN(C)C(=O)/C=C/c2cc(OC)ccc2OC)c1` was 57.2% (active); that for `N#C[C@]1(S(=O)(=O)c2ccccc2)C[C@@H]2ON=C(c3cccc(Br)c3)[C@@H]2C1` was 2.3%. Consider `Cc1cc(=O)oc2cc(OCC3CC(c4ccccc4Cl)=NO3)ccc12` (configuration not stated), for which the inhibition was 9.86%. To `Cc1csc(/N=C/N(C)C)c1C#N` belongs -1.13%. To `CN1C(=O)c2ccc(NC(=O)C3CCCCC3)cc2C1=O` belongs 33.2% (active). To `CC1=NN(C(=O)c2ccc(Br)cc2)C(O)(c2ccccc2)C1` (configuration not stated) belongs -1.19%. For the compound `CC(C)(C)c1ccc(/C=C/C(=O)NCCCn2ccnc2)cc1`, the inhibition was 1.36%. Consider `CCCOc1ccc(-c2c(C(=O)N/N=C/c3ccco3)nnn2-c2nonc2N)cc1`, for which the inhibition is 4.8%. The value for `CC(=O)NCC(=O)N1CCCC(C(=O)c2ccc3c4c(cccc24)CC3)C1` (configuration not stated) was 33.7% (active); that for `Cc1cccc(NC(=O)COc2ccc(Br)cc2C)n1` was 2.29%; that for `Cc1coc(C)c1C(=O)CC1(O)C(=O)N(C)c2ccc(Cl)cc21` (configuration not stated) was -1.99%. Consider `COc1ccc(-c2nc(CS(=O)CC(=O)NCc3ccccn3)c(C)o2)cc1` (configuration not stated), for which the inhibition is 4.79%. To `CCN(CC(=O)Nc1c(F)cccc1F)C(=O)c1ccc(-c2ccccc2)cc1` belongs 1%; to `CCNC(=O)c1cccc(NC(=O)C2CC(=O)N(CCc3ccccc3)C2)c1` (configuration not stated), 3.18%; to `O=S1(=O)CCOC[C@H](Cc2ccccc2)N1Cc1ccccc1Br`, -3.56%.

Turning to `COCc1cc(=O)[nH]c(SC)n1`, the inhibition is 2.44%. For the compound `COCCCNS(=O)(=O)c1cccc(S(=O)(=O)c2cccc(S(=O)(=O)NCCCOC)c2)c1`, the inhibition is 0.27%. Take `O=C(COc1ccc2c3c(c(=O)oc2c1)CCC3)NC1CCCCC1`: the inhibition is 14.8%. To `CC(C)N(Cc1nnc(-c2ccccc2Br)o1)C(=O)c1cc(Cl)nc2ccccc12` belongs 2.07%. The value for `CC1CCN(CC(=O)Nc2nccs2)CC1` was -1.23%.

For `CN(C(=O)CSc1nnc(N)s1)c1c(N)n(Cc2ccccc2)c(=O)[nH]c1=O`, the inhibition was 1.14%. The value for `C=CCNC(=O)c1ccc2c3n(nc2c1)-c1ccc(C)cc1CO3` was 46.8% (active); that for `COc1ccc(N(CC(=O)NC2CCCCC2)C(=O)CNC(=O)c2ccco2)c(OC)c1` was 3.44%.
